# Results as given in PubChem BioAssay AID1347419 (Sanford-Burnham Center for Chemical Genomics, 2020).
# Screen size: about 99,000 compounds; about 820 (0.83%) were called active. The full list was thinned out, with actives kept by preference. Unmarked numbers belong to inactive results.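 Rule for the calls: active = Z-score of -3 or lower, scaled per plate to the spread of control and sample wells; inactive = z-score above -3.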
# Biological target: Protein-tyrosine kinase 2-beta (Homo sapiens) (UniProt Q14289)
# Sequence (Q14289 whole entry, looked up): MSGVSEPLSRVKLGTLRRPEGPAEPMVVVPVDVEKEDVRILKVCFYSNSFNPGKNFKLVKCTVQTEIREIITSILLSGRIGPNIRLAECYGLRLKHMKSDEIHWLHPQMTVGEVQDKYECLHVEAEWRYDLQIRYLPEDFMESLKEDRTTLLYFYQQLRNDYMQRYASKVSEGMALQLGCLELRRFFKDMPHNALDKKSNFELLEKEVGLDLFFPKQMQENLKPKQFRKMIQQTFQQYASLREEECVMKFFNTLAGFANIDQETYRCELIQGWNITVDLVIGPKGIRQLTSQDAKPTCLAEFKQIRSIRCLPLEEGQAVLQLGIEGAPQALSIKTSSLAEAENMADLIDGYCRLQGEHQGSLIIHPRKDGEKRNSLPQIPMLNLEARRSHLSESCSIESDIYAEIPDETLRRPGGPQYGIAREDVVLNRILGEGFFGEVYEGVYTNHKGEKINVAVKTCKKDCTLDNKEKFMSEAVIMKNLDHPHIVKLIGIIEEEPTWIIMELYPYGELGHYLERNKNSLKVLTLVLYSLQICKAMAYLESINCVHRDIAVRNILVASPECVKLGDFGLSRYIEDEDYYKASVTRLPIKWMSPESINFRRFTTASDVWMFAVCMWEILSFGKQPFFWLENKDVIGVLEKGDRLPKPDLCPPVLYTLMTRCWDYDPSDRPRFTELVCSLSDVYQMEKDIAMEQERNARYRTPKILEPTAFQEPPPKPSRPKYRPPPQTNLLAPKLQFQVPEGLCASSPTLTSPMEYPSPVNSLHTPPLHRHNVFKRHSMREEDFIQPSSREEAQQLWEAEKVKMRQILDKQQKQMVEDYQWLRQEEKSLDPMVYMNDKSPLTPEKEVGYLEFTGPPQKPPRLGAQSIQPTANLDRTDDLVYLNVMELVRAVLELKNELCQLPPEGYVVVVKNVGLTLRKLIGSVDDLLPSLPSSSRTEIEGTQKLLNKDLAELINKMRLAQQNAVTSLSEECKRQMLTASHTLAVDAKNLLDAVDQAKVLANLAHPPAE
# Experiment: antagonists of Pyk2 self-association, primary screen, Q293 cells, FERM NanoBiT luminescence, HTS (AID 1347419);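 note: the deposit names both 25 µM and 10 µM; negative z-score means lost luminescence so less FERM oligomerization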
# Set-up: dose or concentration left out as unconfirmed
# Conditions: stronger effect = lower value
row,SMILES,z-score
1,CCOC(=O)c1c(-c2ccc(C)cc2C)csc1NC(=O)CSc1nnnn1C,-3.44 (active)
2,COc1ccc(C(c2nnnn2C2CCCCC2)N2CCN(c3ccccc3F)CC2)cc1 (configuration not stated),-2.56
3,NC(=O)CCC(NS(=O)(=O)c1ccc(Cl)cc1)C(=O)NCc1ccccc1Cl (configuration not stated),-0.26
4,CCCCNC(=O)CCn1c(=O)c2ccccc2n(Cc2cc(C)ccc2C)c1=O,1.04
5,COCCCNC(=O)CNC(=S)N(Cc1cc(OC)c(OC)c(OC)c1)C1CCCC1,0.81
6,Cc1cccc(C(=O)c2cccc(C)c2)c1,0.43
7,CCCCCCc1cc2cc(-c3nnc(-c4ccccc4)o3)c(=O)oc2cc1O,-3.06 (active)
8,CCn1c(/C=C/Nc2ccccc2)[n+](CC)c2ccc(C(=O)OCC(F)(F)F)cc21,1.39
9,Cc1ccc(C(=O)Nc2ccc3c(c2)OCO3)cc1S(=O)(=O)N1CCCCC1,-0.16
10,N#CC1=C(N)N(c2ccccc2)C2=C(C(=O)CCC2)C1c1ccccc1 (configuration not stated),-0.02
11,Cc1cccc(NC(=O)COc2ccccc2C)n1,0.47
12,COc1ccc(-c2nn(-c3ccccc3)cc2C(=O)Nc2nccs2)cc1OC,-3.32 (active)
13,COC(=O)c1cc(NC(=O)Cc2ccccc2[N+](=O)[O-])ccc1Cl,-0.53
14,CSCCC(NC(=O)COc1ccccc1)C(=O)Nc1ccc(C)cc1 (configuration not stated),0.49
15,CS(=O)(=O)N(Cc1ccc(Cl)cc1)c1ccc(C(=O)NCCSCc2ccco2)cc1,0.47
16,Cc1ccc(C(=O)Cc2nnc(C)s2)cc1,0.12
17,C/C(=N\N=C(N)N)c1ccc(Cl)cc1,-0.37
18,COc1ccc(N(CC(=O)N/N=C/c2cccc3c2OCCO3)S(=O)(=O)c2ccc(NC(C)=O)cc2)cc1,-3.71 (active)
19,CC(C)CC(=O)NC(=S)Nc1cc(C(=O)O)ccc1Cl,0.14
20,CCCc1nc2ccccc2c(C(=O)OCc2nnc(-c3cc(OC)c(OC)c(OC)c3)o2)c1CC,-3.12 (active)
21,O=C(NC(=S)NC1CCSC1=O)c1ccccc1F (configuration not stated),2.45
22,Cc1cc(C)c2[nH]c(=O)c(C(c3nnnn3Cc3ccc4c(c3)OCO4)N3CCCC3)cc2c1 (configuration not stated),0.33
23,CCOc1ccc(NC(=S)NC(=O)/C=C/c2ccc(OC)cc2)c([N+](=O)[O-])c1,0.72
24,CC1CCN(C(=S)NC2CC3CCC2C3)CC1 (configuration not stated),-0.08
25,O=C(CNCc1ccc(F)cc1)Nc1ccccc1-c1ccccc1,-0.24

row,SMILES,z-score
1,CCCN1C2=C(C(=O)CCC2)C(c2ccc(O)c(Br)c2)C2=C1CCCC2=O,-3.69 (active)
2,Nc1ccc(-c2nnc(-c3ccc(-c4ccccc4)cc3)o2)cc1,-3.38 (active)
3,CC1(c2cccc([N+](=O)[O-])c2)CC(C)(C)N(C(=O)c2ccccc2)c2ccccc21 (configuration not stated),-0.67
4,Cc1ccc(C(=O)N/C(=C/c2cccnc2)C(=O)O)cc1,0.41
5,CN(C)CCCNC(=S)NCc1ccc(Cl)cc1,0.46
6,O=C(Nc1ccc2c(c1)OCCO2)c1ccncc1,0.87
7,CN1/C(=c2/s/c(=C3/C(=O)N(c4ccccc4)NC3=Nc3ccccc3)n(C)c2=O)C(C)(C)c2ccccc21,-3.22 (active)
8,Cc1ccc(-c2nnc(-c3ccc(NC(=O)c4cccs4)cc3)o2)cc1,-0.15
9,O=C(/C=C/c1ccccc1)c1ccoc1,2.22
10,O=c1oc2cc(O)ccc2cc1-c1ccc(F)cc1,-0.5
11,C=CCn1c(SCc2cccc(F)c2)nc2cc(C(=O)N3CCC(C(N)=O)CC3)ccc2c1=O,-1.07
12,O=C(Nc1ccc2c(c1)OCCO2)c1ccc(Cl)c(S(=O)(=O)N2CCCCC2)c1,-3.16 (active)
13,CC(C)Nc1nnc(SCC(=O)c2c[nH]c3ccccc23)s1,0.14
14,S=C1Nc2cc(Cl)ccc2Sc2ccccc21,-0.5
15,O=S(=O)(NCCc1ccncc1)c1ccccc1,0.43
16,CSc1nc(N)c(C#N)c(-c2ccccc2Cl)c1C#N,-2.52
17,CNc1ccc(NC(C)=O)cc1[N+](=O)[O-],-0.8
18,Cc1cc(C)cc(C(=O)NC(=S)Nc2ccc3[nH]c(=O)[nH]c3c2)c1,0.78
19,COc1ccc(-c2nn3c(-c4ccccc4)nnc3s2)cc1OC,-1.25
20,COC(=O)N/N=C/c1cn(CCCOc2ccc(C)cc2)c2ccccc12,-1.26
21,COc1ccc(/C=C/C(=O)Nc2ccc3c(c2)OCCO3)cc1OC,-0.25
22,O=C(Nc1ccccc1N1CCN(C(=O)c2ccccc2)CC1)c1ccc2c(c1)OCO2,-3.44 (active)
23,COC(=O)c1ccc(NC(=O)c2ccccc2NS(=O)(=O)c2ccccc2)cc1,-3.71 (active)
24,Cc1cccc(-n2c(C)cc(/C=N\NC(=O)c3cccs3)c2C)c1,-0.91
25,CN(C)c1cc[n+](Cc2ccccc2)cc1,0.16

row,SMILES,z-score
1,CCCc1nc2ccccc2c(C(=O)OCC(=O)c2ccc3c(c2)NC(=O)CO3)c1CC,-1.42
2,COC(=O)c1cc(C(=O)CSc2nc(C)cc(C)n2)ccc1O,-0.22
3,COC(=O)C1=NNC2(c3ccc(C)cc3)C(=O)N(c3cccc(C)c3C)C(=O)C12 (configuration not stated),-0.49
4,FC(F)(F)c1cc(-c2ccco2)nc(NCc2ccc(Cl)cc2)n1,0.02
5,CC(NC(=O)COC(=O)C1CCN(S(=O)(=O)c2ccccc2C(F)(F)F)CC1)c1ccccc1 (configuration not stated),-0.04
6,COc1cccc(-c2ccc(C#N)c(SCC(=O)NCCc3ccc(Cl)cc3)n2)c1,-0.01
7,CCCCC(NS(=O)(=O)c1ccc(C)cc1)C(=O)Oc1ccc2c3c(c(=O)oc2c1)CCC3 (configuration not stated),-1.42
8,CCC(C)(C)n1nnnc1C(c1ccccc1OC)N1CCSCC1 (configuration not stated),-0.08
9,CC1=NN(Cc2ccccc2)C(=O)/C1=C/c1ccc(N(C)C)cc1,-1.29
10,Cc1ccc(S(=O)(=O)NNC(=O)Nc2cccc3ccccc23)cc1,-1.37
11,COC(=O)c1cn(-c2ccccc2)nc1-c1cccnc1,-0.5
12,Cc1nn(-c2ccccc2)c(C)c1C(=O)OCC(=O)NC(=O)NC1CCCCC1,-3.49 (active)
13,Cc1nc(SCC(=O)c2ccccc2)c([N+](=O)[O-])[nH]1,-0.67
14,CCOc1cc(-c2cc(-c3ccc(OC)cc3)nc(N)c2C#N)ccc1O,-3.73 (active)
15,Cc1ccc(NC(=O)CC2C(=O)N(Cc3ccccc3)C(=S)N2NC(=O)c2cccc(F)c2)c(C)c1 (configuration not stated),-1.13
16,Cc1ccc(OCC(=O)OC(C)CN(C)Cc2ccccc2)cc1 (configuration not stated),2.87
17,CN(C)c1ccc(/C=C2\NC(=S)N(Cc3ccccc3)C2=O)cc1,-3.38 (active)
18,C=CCn1c(SCC(=O)Nc2nc3ccccc3s2)nnc1-c1ccccc1O,-3.16 (active)
19,C=CCOC(=O)C1=C(C)NC(C)=C(C(=O)OCC=C)C1c1cccs1,-3.93 (active)
20,COc1ccc(N(CC(=O)N/N=C/c2cccs2)S(=O)(=O)c2ccc(OC)c(OC)c2)cc1,-2.54
21,Cc1cccc(N2CCN(C(=O)c3cccc(S(=O)(=O)N4CCc5ccccc5C4)c3)CC2C)c1 (configuration not stated),0.72
22,CCOC(=O)c1cc(-c2nnc(-c3cc(OC)c(OC)c(OC)c3)o2)c(C)nc1C,0.08
23,CC(C)(C)n1nnnc1C(c1ccc(F)cc1)N1CCN(Cc2ccc3c(c2)OCO3)CC1 (configuration not stated),-0.6
24,CCC(C)(C)n1nnnc1C(c1cccs1)N1CCN(Cc2ccccc2)CC1 (configuration not stated),0.51
25,O=C(N/N=C/c1cccc([N+](=O)[O-])c1)C1CC(=O)N(c2ccc(Br)cc2)C1 (configuration not stated),0.31

row,SMILES,z-score
1,Cc1ccccc1-n1c(SCC(=O)NCc2cccs2)nnc1-c1ccncc1,-0.72
2,COc1ccc(-c2csc(NC(=O)CCCc3cccs3)n2)cc1,0.83
3,CC(C)=C1C2CCC1C1C(=O)N(NC(=O)c3ccco3)C(=O)C21 (configuration not stated),1.15
4,CC(=O)Nn1cc2c(=O)n(C)c(=O)n(C)c2c1,1.08
5,COc1ccc(-c2nn(-c3ccccc3)cc2C(=O)Nc2nc(CC(C)=O)ns2)cc1,-3.37 (active)
6,C=CCn1c(SCC(=O)NCc2ccccc2)nnc1-c1cc(Br)ccc1O,-0.9
7,CCSc1nc(-c2ccc(OC)cc2)cc(-c2ccc(OC)cc2)c1C#N,-1.07
8,Cc1cc(OCCN2CCCC2)cc(C(C)C)c1,1.27
9,Cc1ccc(C(C)NC(=O)Cn2nc(C)c([N+](=O)[O-])c2C)cc1 (configuration not stated),0.63
10,CCOC(=O)c1ccc(N/C(=N/S(=O)(=O)c2ccccc2)c2ccccc2)cc1,-1.09
11,COc1ccc(S(=O)(=O)N(C)CC(=O)Nc2ccc3c(c2)OCCO3)cc1OC,0.96
12,Cc1ccc(O)c(CCc2ccccc2)n1,0.72
13,CCCn1c(C)cc(C(=O)COC(=O)c2c(C)nn(-c3ccccc3)c2C)c1C,1.05
14,CCOc1ccc(NC(=O)CCC(=O)N/N=C/c2ccc([N+](=O)[O-])s2)cc1,0.19
15,Cc1ccc2nc(-c3cccnc3)c(NC3CCCC3)n2c1,0.15
16,COc1ccc(C(c2nnnn2Cc2cccs2)N2CCN(c3ccccc3)CC2)cc1OC (configuration not stated),-3.47 (active)
17,COc1cc(-c2cc(C(=O)OCC(=O)Nc3ccc4c(c3)OCO4)c3ccccc3n2)cc(OC)c1OC,-0.31
18,COCCNC(=O)Cn1cc(C(=O)c2cccs2)c2ccccc21,-0.12
19,O=C(Nc1ccc(-c2nnc(-c3ccccc3)o2)cc1)c1ccc(Br)o1,0.72
20,Cc1cccc(N2CCN(C(c3ccccc3)c3nnnn3CC3CCCO3)CC2)c1C (configuration not stated),-3.18 (active)
21,COc1ccc(-c2cn(-c3ccc(OC)cc3)c(=S)[nH]2)cc1,0.64
22,Cc1ccc(C(=O)COC(=O)c2cccc(N3C(=O)c4c(C)nc5ccccc5c4C3=O)c2)cc1C,0.74
